Source: ChEMBL document CHEMBL3988442, “University of Dundee, Small-Polar-MMV Screening Library” (2021)
Among all 48,000 compounds or so, about 13,000 (27%) showed an effect of 50% or more. The list shows a part of the results.

tested on: Wolbachia pipientis; test: Anti-Wolbachia Cell-Based Screen; assay type: functional; set-up: scale not given: in the data most compounds retested in dose-response had high values; conditions: 5 µM

Row | SMILES | Percent Effect
1 | O=c1[nH]c(-c2ccncc2)ncc1-c1ccnc(N2CCOCC2)n1 | 98.38%
2 | COc1cccc(CN2CC(O)CN(C(=O)C3CCC3)CC2=O)c1OC (configuration not stated) | 107.9%
3 | COc1cc(N2CCC3(CCN(Cc4csc(C)n4)C3)CC2)ncn1.O=C(O)C(F)(F)F | 133.8%
4 | Cc1cccc(CN2CCc3ncnc(-c4ccsc4)c3CC2)n1.O=C(O)C(F)(F)F | 18.15%
5 | CNc1nccc(-c2cn(C)nc2C)n1 | 5.366%
6 | O=C(NCc1cc(-c2ccccc2)no1)NCC1CCCO1 (configuration not stated) | 63.77%
7 | Cc1nnc(CN(C)CC2(O)CCCN(CCC3CCCCC3)C2=O)o1 (configuration not stated) | -32.48%
8 | Cc1cn2nc(N3CCCC3CC(C)(C)C)sc2n1 (configuration not stated) | 1.66%
9 | CC(C)c1nnc(NC(=O)NCc2ccnc(N(C)C)c2)s1 | -3.838%
10 | COc1ccc(C2CCN(CCCC#N)CC2)cc1 | 4.999%
11 | Cc1cnn(CC2CCCN2Cc2nnsc2Cl)c1 (configuration not stated) | -1.868%
12 | CC(C)Cc1noc(-c2ccc(NCc3noc(C(C)C)n3)nc2)n1 | 13.03%
13 | Cc1ccsc1CN1CC2(CCN(C(=O)C3CC3)CC2)CC1C(=O)O (configuration not stated) | -16.18%
14 | CN(CC1CCOC1)c1ncc(Br)cn1 (configuration not stated) | 108.2%
15 | COc1ccc(CN(C)Cc2ccnc(C3CCCO3)n2)cc1 (configuration not stated) | 120.3%
16 | CN1CCc2cc(C(CNS(=O)(=O)c3cccs3)N3CCCC3)ccc21 (configuration not stated) | -7.457%
17 | Nc1cc(C(=O)NCC2CCN(CCc3ccccc3)C2)ccn1 (configuration not stated) | -3.918%
18 | CC(=O)NC1(C(=O)N2CCCN(c3cccnn3)CC2)CCCCC1 | 1.939%
19 | CN(C)c1ncc2c(n1)N(C)CCN(CC1CC1)C2=O | 109.4%
20 | COc1ccc(F)c(CN2CCC3(CCC(=O)N(CC(N)=O)C3)CC2)c1 | 10.55%
21 | N#CCCN(Cc1ccco1)C(=O)CCCc1ccccc1 | 9.287%
22 | O=C(c1coc(-c2ccccc2)n1)N1CCS(=O)(=O)CC1 | -26.15%
23 | Cc1ccc(-c2cccc(N3CCC(NC4CCOCC4)CC3)c2)cc1 | 106.4%

Row | SMILES | Percent Effect
24 | CN(C)CC1CSCCCN1C(=O)c1ccc(-c2ccccc2)cc1 (configuration not stated) | 105.9%
25 | CCn1cnnc1CCNC(=O)C(C)(C)c1cccc(Cl)c1 | -6.534%
26 | CCOC(=O)[C@]12CCCN(Cc3cccs3)C[C@H]1CN(CCOC)C2.O=C(O)C(F)(F)F.O=C(O)C(F)(F)F | 131.5%
27 | Cc1nn(C)cc1C(=O)NC(CC(C)C)C(=O)Nc1cc[nH]n1 (configuration not stated) | 1.449%
28 | Cc1cccc(N2CCN(CCNC(=O)C(C)n3cncn3)CC2)c1 (configuration not stated) | 8.571%
29 | Cn1nc(CNC(=O)NCc2ccc(Cl)cc2)c2c1CCOC2 | -8.693%
30 | CCCS(=O)(=O)N1CCN(C(=O)CO)CC1 | 9.785%
31 | COc1cccc(OCC2CCCN(c3cc(C(N)=O)ccn3)C2)c1 (configuration not stated) | 12.14%
32 | Cc1n[nH]c(C2CN(C(=O)Cn3ccccc3=O)CCO2)n1 (configuration not stated) | -1.768%
33 | O=C(c1ccno1)N1CC(c2nc(-c3ccco3)no2)C1 | 0.6255%
34 | CN(C)CCNC(=O)c1ccc(OC2CCN(C3CCC3)CC2)c(Cl)c1 | -4.706%
35 | CCOC(=O)[C@]12CCCN(Cc3ccsc3)C[C@H]1CN(CCOC)C2.O=C(O)C(F)(F)F.O=C(O)C(F)(F)F | -11.63%
36 | CN1CCN(C[C@@H]2OC[C@H]3CN(CCc4ccccc4)CC[C@H]32)CC1.O=C(O)C(F)(F)F.O=C(O)C(F)(F)F.O=C(O)C(F)(F)F | 108.2%
37 | COc1nc2c(cc1C(=O)N1C[C@H](N)C[C@H]1C(=O)NC(C)C)CCC2 | -26.43%
38 | Cc1ncc2c(n1)CN(CC1CCCCO1)CC2 (configuration not stated) | 1.379%
39 | CN(C)c1cc(NCc2cnc3n2CCN(CC2CC2)CC3)ncn1.O=C(O)C(F)(F)F | 3.56%
40 | COCCNC(=O)c1ccoc1CN1c2ccccc2CC1C (configuration not stated) | -13.79%
41 | COc1cccc(CN(C)C(C)c2ccco2)c1OCCn1ccnc1 (configuration not stated) | -0.9941%
42 | CN1C[C@@H](C(=O)NC(C)(C)C)[C@@]2(CCc3ccccc3C(=O)N2)C1 | 141.5%
43 | CC(=O)Nc1ccc(/C=C/c2ncc(C(=O)O)s2)cc1 | 35.4%
44 | O=C(O)c1cccnc1N1CCN(Cc2ccc(F)cc2)C(CCO)C1 (configuration not stated) | -1.62%
45 | CC(C(=O)NC(C)(C)C)N1CCC(C(=O)Nc2cnccn2)CC1 (configuration not stated) | -9.659%
46 | CN(C)c1ccc(-c2cc(C(=O)O)cc(S(=O)(=O)NC3CC3)c2)cc1 | -6.079%

Row | SMILES | Percent Effect
47 | CC(C)Cn1ccnc1CNC(=O)NC(C)c1nccs1 (configuration not stated) | -12.96%
48 | Cl.Fc1ccc(Cc2cnc(C3CCCN3)cn2)cc1 (configuration not stated) | 101.6%
49 | CCn1nc(C)cc1C(=O)N1C[C@@H](CN(C)C)[C@@H](CO)C1 | 107.3%
50 | COc1cccc(OC)c1C(=O)N1C[C@@H](CN(C)C)[C@@H](CO)C1 | -5.352%
51 | Cc1ncccc1CNCC1CCCN1c1cccnn1 (configuration not stated) | 86.13%
52 | CC1(NC(=O)CC2CCc3ccccc32)CCOCC1 (configuration not stated) | -18.69%
53 | CC(C)(C)CN[C@@H]1CO[C@H](CNC(=O)c2cccs2)[C@H]1O | -6.649%
54 | CC(C(=O)N1CCCN(c2ccc(C#N)cc2)CC1)n1ccnc1 (configuration not stated) | -8.735%
55 | O=C(O)C(F)(F)F.O=C(c1ccccc1F)N1CCC2(CC1)CC(Oc1ccccn1)CO2 (configuration not stated) | 109.1%
56 | Cc1ncsc1CN1CCn2c(COCC3CC3)cnc2C1C.O=C(O)C(F)(F)F (configuration not stated) | 6.232%
57 | COCCn1ccc2c(cnc3nc(SC)nn32)c1=O | 167%
58 | Cc1ccc(C(=O)N2CCC3(CCCN(c4ncc(F)cn4)C3)C2)cn1.O=C(O)C(F)(F)F (configuration not stated) | 104%
59 | CO[C@@H]1CN(S(=O)(=O)c2cn(C)cn2)[C@@H]2CCCO[C@@H]21.O=C(O)C(F)(F)F | 7.147%
60 | COCCNC(=O)c1nn(-c2cccc(C(C)C)c2)cc1O | -7.047%
61 | COCCN1CCC(CNC(=O)CCc2cc(F)ccc2F)C1 (configuration not stated) | -0.9804%
62 | CCn1cc2c(n1)C(COC)CN(C(=O)COc1ccccc1C)C2 (configuration not stated) | -8.136%
63 | O=C(NC1CCCOc2cc(Cl)ccc21)c1ccc(=O)[nH]n1 (configuration not stated) | 103.9%
64 | Cc1cc(C(=O)N2CCc3ncnc(N4CCSCC4)c3CC2)[nH]n1 | -7.195%
65 | Cc1nc(-c2ccc(C(=O)O)cc2)cc(C2CCCN(C(C)C)C2)n1 (configuration not stated) | 96.58%
66 | Cc1nn(CCO)cc1CN1CCCN(C2CCCC2)CC1 | 15.64%
67 | CC(C)N1CCC(CC(=O)N(C)CC(=O)c2ccc(O)cc2)CC1 | -41.3%
